PubChem BioAssay (NCI)
Several values for one entry are separate records, joined by “and”; a condition that tells them apart may be missing. Equal values may be shown once. The panel holds about 83,000 compounds, 20% with a hit somewhere; the sample as a whole holds those more often.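 Growth was measured after 48 h exposure to one concentration of compound in 96-well plates. Values under 10 count as active.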 Activity calls are given as the source filed them.

These molecules were tested on HL-60(TB) leukemia (assay: NCI-60 one-dose screen, 48 h (100 = growth as untreated, 0 = no growth, -100 = all killed)). Details: 10 µM unless noted.

Structure (SMILES) | growth
O=C(Nc1ccc(Nc2ccncc2)cc1)c1ccc(Nc2ccnc3ccc([N+](=O)[O-])cc23)cc1[N+](=O)[O-] | 88.8% (inactive)
O=C(OCc1ncc(-c2ccc(C(F)(F)F)cc2)c(NC2CCCCCC2)n1)c1c(F)c(F)c(F)c(F)c1F | 27.5% (inactive)
COc1cc(-n2nc(C(=O)Nc3ccc(C(=O)O)cc3)nc2-c2ccccc2)cc(OC)c1OC | 103% (inactive)
CC(=O)c1c(C)c2cnc(Nc3ccc(N4CCNCC4)cn3)nc2n(C2CCCC2)c1=O | 21.8% (inactive)
Nc1ccc2c(O)cc(S(=O)(=O)O)cc2c1 | 89.8% (inactive) and 67% (inactive)
